# Screening data: PubChem, National Center for Advancing Translational Sciences (NCATS)
# An excerpt weighted towards active compounds, which were near 10% of everything screened.
# Six1-Eya2 inh = qHTS Assay for Inhibitors of the Six1/Eya2 Interaction; Homeobox protein SIX1 (Homo sapiens) + Protein phosphatase EYA2 (Homo sapiens), …; AlphaScreen GST-Six1/His-Eya2 binding, biochemical; stronger effect = lower value; activity change, % (test concentration not listed); 0.56% of 360,000 active; AID 651725, 2012; in the data active = activity change below about -65%; inconclusive = mostly about -30% to -63%; also: % is scaled to controls: 0 for no effect and ±100 for the full control effect
#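 Six1/Eya2 binding was read as AlphaScreen signal after compounds were pinned into GST-Six1 plus His-tagged Eya2 (5X stock 250/500 nM) in pH 8.0 Tris/NaCl/TCEP buffer, beads added, then incubated 1 h, 37 C, dark.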
# BAZ2B inh = qHTS Assay for Inhibitors of BAZ2B | AlphaScreen BAZ2B-H3K14Ac peptide displacement | Potency, µM (series often up to 114 µM), without a hit: at the top dose activity change, negative = inhibition, usual class: inhibitors | 4.4% of 360,000 active; also: potency is read from the fitted curve at half-maximal effect; % is scaled to controls: 0 for no effect and ±100 for the full control effect; nearly all actives have a fitted effect of over 60% in size
#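 AlphaScreen displacement: compounds (up to 110uM) incubated 30 min at room temperature with a preformed 50 nM BAZ2B/50 nM biotinylated H3K14Ac peptide complex in PBS pH 7.4 with Tween-20. Donor and acceptor beads at 10 ug/mL final added, 20 min light-protected before reading.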
# HP1b binding inh = HTS for Inhibitors of HP1-beta Chromodomain Interactions with Methylated Histone Tails | Chromobox protein homolog 1 (Homo sapiens), P83916 | AlphaScreen HP1-beta / biotin-H3K9me3 peptide binding | Potency, µM (top dose mostly 114 µM), for inactives: at the top dose activity change, negative = inhibition, actives largely listed as inhibitors | 0.56% of 390,000 active; also: potency is read from the fitted curve at half-maximal effect; nearly all actives have a fitted effect of over 70% in size
#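 HP1-beta protein (50 nM final) preincubated 30 min at room temperature with biotinylated H3(1-18)K9me3 peptide (50 nM) in PBS pH 7.4, 0.01% Tween-20, then compound added for 30 min. AlphaScreen streptavidin donor/nickel chelate acceptor beads (10 ug/mL final), 30 min dark, luminescence read.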
# CtBP-E1A inh = qHTS Assay for Inhibitors of the CtBP/E1A Interaction; activity change, % (test concentration not listed); 0.49% of 340,000 active; AID 651724, 2012; CtBP / adenovirus E1A interaction (AlphaScreen); AlphaScreen GST-E1A/His-CtBP binding, 1536-well; stronger effect = lower value; in the data active = activity change below about -65%; inconclusive = mostly about -30% to -63%; also: % is scaled to controls: 0 for no effect and ±100 for the full control effect
#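 In 5 uL wells, 23 nL compound meets equimolar GST-E1A and His-CtBP (5X stock 125 nM each) for 2 h, 37 °C. Beads (5X, 50 ug/mL) then 1 h, 37 °C, dark.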
# JMJD2A Tudor = qHTS Assay for Inhibitors of JMJD2A-Tudor Domain; Lysine-specific demethylase 4A (Homo sapiens), O75164; AID 504339, 2011; AlphaScreen JMJD2A-Tudor / H3K4me3 peptide binding; 4.4% of 390,000 active; Potency, µM (top dose mostly 114 µM), inactives show top-dose activity change, negative = inhibition, actives largely listed as inhibitors; also: potency is read from the fitted curve at half-maximal effect; % is scaled to controls: 0 for no effect and ±100 for the full control effect; nearly all actives have a fitted effect of over 50% in size
# G9a block = qHTS Assay for Inhibitors of Histone Lysine Methyltransferase G9a. Histone-lysine N-methyltransferase EHMT2 (Homo sapiens), Q96KQ7. G9a H3K9 monomethylation, AlphaScreen, 2 h. Potency, µM (top dose mostly 102 µM), without a hit: at the top dose activity, negative = inhibition, hits mostly inhibitors. 8.8% of 350,000 active. AID 504332, 2011; also: potency is read from the fitted curve at half-maximal effect; % is scaled to controls: 0 for no effect and ±100 for the full control effect; nearly all actives have a fitted effect of over 75% in size
#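 Enzyme 20 nM + cpd, 15 min RT; add b-H3K9 pep 500 nM / SAM 20 uM; 2 h RT; anti-H3K9me1 Ab 0.5 ug/mL + SA donor / anti-rabbit acceptor beads 20 ug/mL each, 10 min; AlphaScreen read.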
# Active calls of the source: *; ? = inconclusive; . = no result shown; [ ] = dose if it differs, or a comment. Unless noted, calls follow the shape of the dose curve; as a rule, active = well fitted inhibition curve with a large enough effect; inconclusive = small, poorly fitted or top-dose-only effect; inactive = no such curve, though single readings can be large or run the other way.
SMILES,Six1-Eya2 inh,BAZ2B inh,HP1b binding inh,CtBP-E1A inh,JMJD2A Tudor,G9a block
COc1ccc(C2=NS(=O)(=O)N(C)C(C(=O)NC(C)c3ccccc3)=C2)cc1OC (centres undefined),2,10%,37%,2,-27%,-8%[59 µM]
NC(c1csc(Nc2ccc(C(=O)NCCCO)cn2)n1)c1ccccc1Cl (centres undefined),?,.,.,-77*,.,.
Oc1ccc(-c2csc(Nc3ncccn3)n2)c(O)c1,-7,.,51%,-1,3%,-8%
Cc1ccc2[nH]c(C(=O)Nc3ccccc3)cc2c1,.,2%,43%,.,6%,8%[59 µM]
COc1ccccc1N1CCN(C(=O)Cc2c(C(=O)O)c(C)cn2C)CC1,.,-6%,13%,.,-28%,-1%[59 µM]
COc1ccc(OC)c(C2C(C#N)=C(N)Oc3cc(C)[nH]c(=O)c32)c1 (centres undefined),6,-3%,31%,0,?,7%[2.33 µM]
CC(NS(=O)(=O)c1ccc2c(c1)C(=O)c1cc(S(=O)(=O)NC(C)C(=O)O)ccc1-2)C(=O)O (centres undefined),?,-20%,?,?,10µM*,28µM*
CN(Cc1ccccc1)C(=O)CSc1nc(-c2ccc(F)cc2)cc(C(F)(F)F)n1,.,12%,48%,.,27%,25%[59 µM]
O=[N+]([O-])c1cc(-c2nnc(Nc3ccccc3)c3ccccc23)ccc1N1CCOCC1,-6,?,3%,.,?,?
Cn1c2ccccc2c2cc(C(=O)OCC(=O)N3CC(=O)Nc4ccccc43)sc21,17,-4%,40%,0,5%,50µM*
O=C(NC1CC1)C1CCN(S(=O)(=O)c2cc(Cl)ccc2Cl)CC1,7,56µM*,26%,8,-2%,13µM*
CCOc1cccc(C(=O)NC(=S)Nc2cccc(NC(=O)c3ccccc3Cl)c2)c1,-21,79µM*,6%,-13,-8%,-47%[59 µM]
Cc1nnc(N/N=C/c2ccco2)n1N,?,-5%,10%,?,25µM*,24%
c1cncc(CNc2ncncc2-c2ccoc2)c1,.,.,.,.,.,-14%[0.501 µM]
CCc1cccc(C)c1NC(=O)Cn1ccn(-c2ccc(F)cc2)c(=O)c1=O,.,2%,56%,.,6%,-7%[59 µM]
CCc1nn(CC(=O)NCc2cccc(OC)c2OC)c(=O)c2cc3occc3n12,.,5%,28%,.,2%,2%[59 µM]
COCCN1CCn2c(nc3cc(NC(=O)c4cccs4)ccc32)C1,-20,-33%,16%,0,-12%,20µM*
COc1cccc(OC)c1C(=O)N1CCN(Cc2ccncc2)CC1,1,20µM*,?,-1,8.9µM*,?
Cc1cc(O)c(-c2cc(O)c(C)cc2O)cc1O,-16,50µM*,1.8µM*,.,5µM*,2µM*
NC(Cc1ccc(F)cc1)c1csc(Nc2cc(Oc3ccccc3)ncn2)n1 (centres undefined),-19,.,.,-26,.,.
O=[N+]([O-])c1cc(-c2ccc(/C=N\n3cnnc3)o2)cc([N+](=O)[O-])c1,-20,-38%,?,-4,?,45µM*
O=C1C(=O)c2ccc(-c3ccccc3)cc2-c2ccccc21,?,-5%,22%,?,-8%,?
O=C1CCCC/C1=N\Nc1ccc(OCc2ccccc2)cc1,2,-23%,-6%,-6,-29%,40µM*
CCOc1ccc(S(=O)(=O)N2CCN(C)CC2)cc1NC(=O)c1ccccc1F,-69*,7%,2%,1,-24%,-48%
CCN(CC)S(=O)(=O)c1ccc2c(c1)nc(SCC(=O)N(C)C1CCS(=O)(=O)C1)n2CC (centres undefined),2,-21%,-2%,4,-16%,?
SMILES,Six1-Eya2 inh,BAZ2B inh,HP1b binding inh,CtBP-E1A inh,JMJD2A Tudor,G9a block
NCCC(=O)N1c2ccccc2Sc2ccc(Cl)cc21,-1,-23%,35%,-11,-13%,8%
O=C(CNC(c1ccccc1)c1ccccc1)Nc1ccccc1-c1ccccc1,3,-4%,37%,3,-15%,27%[59 µM]
CC1CCC/C(=N\NC(=S)Nc2ccccc2)C1 (centres undefined),-19,?,-13%,-12,79µM*,7.9µM*
CCCCCSc1nnc2c(n1)OC(c1ccc(C)s1)N(C(C)=O)c1ccccc1-2 (centres undefined),.,-38%,-8%,.,?,?
C/C(=C\c1ccccc1)CN(C)CCN(C)C,.,-2%,.,.,.,56µM*
Cc1ccc2nc(SCC(=O)Nc3ccc4[nH]c(=O)[nH]c4c3)[nH]c2c1,-3,-22%,4%,-1,-25%,7.9µM*
NCCN1CCN(S(=O)(=O)c2ccc([N+](=O)[O-])cc2)C=C1c1ccc(Cl)cc1,-11,56µM*,-12%,-19,?,2%[0.501 µM]
C=CCc1cc(Cl)ccc1OCCOCCN(C)C,1,50µM*,?,-2,3.5µM*,7.9µM*
COc1cccc(C2c3cc4c(cc3OC(N3CCOCC3)C2C)OCO4)c1O (centres undefined),-9,.,?,3,40µM*,.
CC(C)OC(=O)c1cn(-c2ccccc2)nc1-c1ccco1,-7,-9%,17%,7,-16%,7.9µM*
Cc1ccc(/C=C/C(=O)N2CCC(c3nc4ccccc4o3)CC2)cc1,.,?,21%,.,-6%,-36%[59 µM]
CC(C)S(=O)(=O)c1csc(C(=O)NN)c1-n1cccc1,-13,?,6%,-1,-17%,0%
COC(=O)C(Cc1c[nH]c2ccccc12)NC(=O)C(=O)c1c[nH]c2ccccc12 (centres undefined),-3,?,-16%,-11,?,32µM*
O=C(O)c1cccc(Nc2nc(-c3cc4ccccc4oc3=O)cs2)c1,-78*,?,40%,-79*,12%,.
O=C(O)Cn1cc(/C=C/[N+](=O)[O-])c2ccccc21,5,-31%,-6%,13,-23%[57.1 µM],56µM*
CC1CCN(S(=O)(=O)c2cc(C(=O)N3CCN(c4cccc(Cl)c4)CC3)n(C)c2)CC1,.,-18%,4%[57 µM],.,-35%,7%[59 µM]
O=[N+]([O-])c1ccc(Sc2n[nH]c(-c3ccccc3)n2)nc1,0,-4%,33%,2,56µM*,?
O=C(COC(=O)c1ccc(S(=O)(=O)NCc2ccco2)cc1)Nc1ccccc1,-1,10%,15%,2,-6%,?
CNc1cccc(S(=O)(=O)N2CCN(S(=O)(=O)c3ccc4c(c3)OCCO4)CC2)c1,.,.,.,.,-16%,.
Cc1ccc2c(c1)C(c1ccc(F)cc1)N(C(=O)c1ccc(OC(C)C)cc1)CC(=O)N2 (centres undefined),.,-15%,34%,.,-32%,-35%[59 µM]
